The results in this text go back to publication PMC5540273 (PLoS ONE, 2017).

Molecules are shown by their SMILES.

Test systems include MLK2; MLK3; MRCKA; MST1R; MST4.
Conditions in all cases: concentration: 1 μM, replicates: in singlicate; n = 1
A further assay deals with T1, MLK1.
T1 construct: gene MAP3K9

The subject of a further assay is T2, MRCKB.
T2 construct: gene CDC42BPB

For a further assay, the system named is T3, MST1.
T3 construct: gene STK4

The subject of a further assay is T4, MST2.
T4 construct: gene STK3

The next assay has as its system T5, MST3.
T5 construct: gene STK24
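Also: KINOMEscan kinase panel screen.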

For the compound `CSc1ccc(NC2=C(c3ccc(Cl)cc3)C(=O)NC2=O)cc1` [SB-317658], the “%Inh” value with MLK1 came to 0%; with MLK2 it was 4%; in the assay on MLK3, 0%; with MRCKA, 0%; with MRCKB it was 0%; in the assay with MST1R it was 33%. Also, the “%Inh” value in the assay on MST1 is given as 29%; with MST2 it was 45%; with MST3, 0%; in the assay with MST4, 6%.

With `CCn1cnc2c(NCc3ccccc3)ncnc21` [SKF-96418], the “%Inh” value in the assay with MLK1 was 0%; in the assay on MLK2 it was 27%; in the assay with MLK3 it was 0%; in the assay on MRCKA, 0%; in the assay on MRCKB, 0%; in the assay with MST1R, 0%. Further, the “%Inh” value was determined as 0% in the assay on MST1, 14% with MST2, 5% with MST3 and 0% with MST4.

Regarding `O=C(Nc1n[nH]c2nc(-c3ccccc3)ccc12)C1CC1` [SB-708999], the “%Inh” value in the assay on MLK1 worked out at 0%; in the assay with MLK2, 11%; in the assay on MLK3 it was 5%; with MRCKA, 8%; with MRCKB, 0%; in the assay on MST1R it was 0%. Also, the “%Inh” value in the assay with MST1 was found to be 3%; in the assay on MST2, 0%; in the assay with MST3, 3%; in the assay with MST4, 41%.

Turning to `COc1ccc(NC(=O)c2ccoc2)cc1-c1ccc(C(=O)NCC2CC2)cc1` [GW810437], the “%Inh” value in the assay with MLK1 was 0%; with MLK2, 25%; with MLK3 it was 0%; with MRCKA, 0%; with MRCKB, 19%; with MST1R it was 0%. In addition, the “%Inh” value in the assay on MST1 came to 22%; in the assay with MST2, 8%; in the assay on MST3 it was 1%; with MST4, 0%.

With `COc1cc(Nc2nccc(N3CCC(NC(=O)Nc4ccc5c(c4)OCO5)C3)n2)cc(OC)c1OC` (centres unmarked) [GSK1379766], the “%Inh” value in the assay with MLK1 is listed as 36%; in the assay with MLK2, 0%; with MLK3, 46%; in the assay with MRCKA it was 11%; with MRCKB, 0%; with MST1R, 39%. For the same compound, the “%Inh” value with MST1 is reported as 0%; in the assay with MST2, 32%; in the assay on MST3, 0%; in the assay with MST4 it was 0%.

In the case of `CCn1c(-c2nonc2N)nc2c(-c3ccccc3)ncc(OCCCN)c21.O=C(O)C(F)(F)F.O=C(O)C(F)(F)F` [GSK260205], the “%Inh” value was 0% with MLK1; 0% in the assay with MLK2; 0% in the assay with MLK3; 99.9% with MRCKA; 99.3% in the assay on MRCKB; 45% in the assay with MST1R. In addition, the “%Inh” value in the assay on MST1 is 52%; with MST2, 0%; in the assay with MST3, 38%; in the assay with MST4, 71%.

Turning to `Nc1ncnc2scc(-c3ccc(NC(=O)Cc4cc(F)ccc4F)cc3)c12.O=C(O)C(F)(F)F` [SB-731254-M], the “%Inh” value with MLK1 came to 0%; in the assay on MLK2 it was 28%; in the assay with MLK3 it was 34%; in the assay with MRCKA, 0%; in the assay on MRCKB, 4%; in the assay with MST1R it was 20%. Moreover, the “%Inh” value is reported as 42% in the assay on MST1, 0% in the assay with MST2, 30% in the assay with MST3 and 24% in the assay on MST4.

On to `Cc1ccc(C)c(NC(=O)Nc2ccc(C)c(-c3ccc(C(=O)Nc4ccncc4)cc3)c2)c1` [GSK1398473], for which the “%Inh” value is 0% with MLK1; 0% with MLK2; 0% with MLK3; 24% in the assay with MRCKA; 21% in the assay with MRCKB; 26% in the assay with MST1R. The “%Inh” value in the assay on MST1 turned out to be 0%; in the assay with MST2 it was 34%; in the assay with MST3, 0%; in the assay with MST4, 0%.

In the case of `CN1CCN(Cc2ccc(NC(=O)Nc3ccc(N(C)c4ccnc(Nc5ccc(CS(C)(=O)=O)cc5)n4)cc3)cc2)CC1.Cl` [GW827654], the “%Inh” value in the assay with MLK1 is 14%; with MLK2, 24%; in the assay on MLK3 it was 0%; in the assay with MRCKA, 15%; in the assay with MRCKB, 30%; in the assay with MST1R it was 92.7%. The “%Inh” value with MST1 is 61%; in the assay with MST2, 99%; in the assay with MST3 it was 68%; in the assay with MST4, 83%.

For `Fc1cc(Cl)ccc1Nc1ccnc2cc(-c3ccc(CN4CCSCC4)o3)ccc12` [GW560106], the “%Inh” value was 14% in the assay on MLK1; 0% in the assay with MLK2; 13% with MLK3; 0% in the assay with MRCKA; 4% in the assay on MRCKB; 31% with MST1R. Besides, the “%Inh” value in the assay with MST1 worked out at 30%; in the assay with MST2, 0%; in the assay on MST3, 0%; in the assay with MST4, 0%.

`Cn1cc(-c2ccc3c(c2)CCN3C(=O)Cc2cc(F)cc(C(F)(F)F)c2)c2c(N)ncnc21` [GSK2635225]: the “%Inh” value in the assay on MLK1 worked out at 78%; in the assay on MLK2, 42%; in the assay on MLK3, 72%; with MRCKA it was 5%; with MRCKB it was 0%; in the assay with MST1R, 19%. Moreover, the “%Inh” value in the assay on MST1 is given as 39%; with MST2, 10%; in the assay on MST3, 0%; in the assay with MST4, 0%.

For the compound `O=C(Nc1n[nH]c2nc(-c3cccc(O)c3)ccc12)C1CC1` [SB-711805], the “%Inh” value in the assay on MLK1 is recorded as 0%; in the assay on MLK2 it was 13%; in the assay on MLK3, 3%; in the assay on MRCKA, 0%; with MRCKB, 0%; in the assay with MST1R it was 0%. Further, the “%Inh” value in the assay with MST1, in the assay with MST2, in the assay with MST3 and in the assay with MST4 was 0% each time.

On to `Cc1ccc(O)cc1Nc1ccnc2cc(-c3ccc(CN4CCCCC4)o3)ccc12` [GW557777], for which the “%Inh” value is on record as 2% in the assay with MLK1; 0% in the assay on MLK2; 2% with MLK3; 0% in the assay on MRCKA; 0% in the assay with MRCKB; 5% in the assay on MST1R. In addition, the “%Inh” value in the assay on MST1 is 0%; in the assay on MST2 it was 0%; in the assay on MST3, 17%; in the assay with MST4, 0%.

In the case of `Fc1cc(Cl)ccc1Nc1ccnc2cc(-c3ccc(CN4CCOCC4)o3)ccc12` [GW560109], the “%Inh” value with MLK1 was determined as 2%; in the assay on MLK2, 0%; with MLK3, 0%; in the assay with MRCKA, 13%; in the assay on MRCKB it was 0%; in the assay on MST1R it was 0%. The “%Inh” value in the assay on MST1, with MST2, in the assay on MST3 and with MST4 was 0% throughout.

Take `Cl.Cl.NCC(NC(=O)c1cc(-c2cccnc2)c(-c2ccnc3[nH]ccc23)s1)c1ccccc1` (centres unmarked) [GSK1323434]: the “%Inh” value was determined as 0% in the assay on MLK1; 0% with MLK2; 48% in the assay with MLK3; 39% in the assay on MRCKA; 35% with MRCKB; 84% in the assay with MST1R. Also, the “%Inh” value in the assay with MST1 came to 0%; in the assay on MST2 it was 8%; with MST3, 0%; in the assay with MST4, 15%.

As for `Cc1ccc(NC(=O)c2ccc(Cl)c(Cl)c2)cc1-c1ccc(C(=O)Nc2ccncc2)cc1` [GSK1398460], the “%Inh” value with MLK1 is 7%; in the assay on MLK2, 16%; in the assay on MLK3 it was 20%; in the assay with MRCKA, 25%; in the assay on MRCKB it was 32%; in the assay on MST1R, 31%. Moreover, the “%Inh” value is 8% in the assay on MST1, 0% in the assay with MST2, 6% with MST3 and 0% in the assay with MST4.

Consider `Cc1cccc(Nc2nc(N[C@H]3CCCC[C@H]3N)ncc2C(N)=O)c1.Cl` [GSK986310], for which the “%Inh” value is reported as 85% with MLK1; 40% with MLK2; 76% with MLK3; 13% with MRCKA; 0% in the assay with MRCKB; 44% with MST1R. Moreover, the “%Inh” value in the assay with MST1 is 34%; in the assay with MST2, 0%; in the assay with MST3, 52%; in the assay with MST4, 34%.
